Results published in the supplement of paper PMC10127200.
Structures can show the parent of a compound that is named as a salt.

Columns and labels:
Assay in all cases: Euclidean distance of Cell Painting phenotypic profile (signed KS, 77 features) to DMSO centroid (dimensionless distance); 5 or 10 uM (library dependent); higher = stronger phenotypic change vs DMSO (phenoactivity)
Conditions in all cases: 48 h
[1] = test system: 786-O
How it was run: (§1)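 Five cancer lines and a healthy fibroblast line received library compounds at 10 or 5 uM (library-dependent, 0.1% DMSO final) for 48 h. Stained cells were imaged confocally at 20X (9 fields/well). Harmony extracted 77 features, each scored as a signed Kolmogorov-Smirnov statistic against same-plate vehicle wells. Profiles were plate-position corrected, correlation-weighted and replicate-averaged at the top dose. Phenoactivity is the Euclidean distance from each profile to the median vehicle profile.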

[2] = test system: A549
How it was run: as §1

[3] = test system: DU145
How it was run: as §1

[4] = test system: FB
How it was run: as §1

[5] = test system: HEPG2
How it was run: as §1

[6] = test system: OVCAR4
How it was run: as §1

Row | Compound | Euclidean distance [1] | Euclidean distance [2] | Euclidean distance [3] | Euclidean distance [4] | Euclidean distance [5] | Euclidean distance [6]
1 | Cc1cnc(NC(=O)C2=C(O)c3ccccc3S(=O)(=O)N2C)s1 [Meloxicam] | 0.664 | 0.746 | 2.37 | 0.881 | 1.84 | 0.784
2 | CC(C)(Oc1ccc(Cl)cc1)C(=O)OCCOC(=O)c1cccnc1 [Etofibrate] | 0.948 | 0.732 | 0.949 | 1.01 | 0.725 | 0.894
3 | C/C=C1/[C@H](O[C@@H]2O[C@H](CO)[C@@H](O)[C@H](O)[C@H]2O)OC=C(C(=O)OC)[C@H]1CC(=O)OCCc1ccc(O)c(O)c1 [Oleuropein] | 0.802 | 0.844 | 0.63 | 0.971 | 0.64 | 1.46
4 | C=C[C@@H]1C[C@]1(NC(=O)[C@@H]1C[C@@H]2CN1C(=O)[C@H](C(C)(C)C)NC(=O)O[C@@H]1C[C@H]1CCCCCc1nc3ccc(OC)cc3nc1O2)C(=O)NS(=O)(=O)C1CC1 [Grazoprevir] | 1.16 | 1.31 | 1.33 | 1.88 | 0.937 | 1.22
5 | CCN(CC)C(=O)Nc1ccc(OCC(O)CNC(C)(C)C)c(C(C)=O)c1 (stereo unspecified) [Celiprolol hydrochloride] | 0.816 | 0.829 | 1.41 | 1.17 | 0.422 | 1.24
6 | N=C(N)NC(=O)Cc1c(Cl)cccc1Cl [Guanfacine Hydrochloride] | 1.58 | 0.941 | 1.05 | 1.09 | 0.41 | 0.929
7 | Cn1c(=O)c2[nH]cnc2n(C)c1=O [Aminophylline] | 1.11 | 1.06 | 0.75 | 0.798 | 0.585 | 0.841
8 | O=C1NS(=O)(=O)c2ccccc21 [Saccharin] | 1.09 | 0.449 | 0.729 | 0.738 | 0.461 | 0.73
9 | CCCNc1nc(Nc2ccc(C#N)cc2)ncc1C#CCCCNC(=O)[C@H](C)N(C)C(=O)/C=C/CN(C)C | 6.39 | 4.68 | 5.29 | 5.42 | 5 | 5.67
10 | CN1CCN(CC/C=C2/c3ccccc3Sc3ccc(S(=O)(=O)N(C)C)cc32)CC1 [Thiothixene] | 2.81 | 2.33 | 2.21 | 2.69 | 3.3 | 2.03
11 | Nc1nc(OCc2ccccc2)c2nc[nH]c2n1 [O6-Benzylguanine] | 1.02 | 0.825 | 0.926 | 1.41 | 0.548 | 0.833
12 | CCCCNc1ncc(-c2ccc(CN3CCOCC3)cn2)c(NC2CCC(O)CC2)n1 (stereo unspecified) | 0.709 | 1.2 | 0.694 | 1.26 | 0.659 | 0.882
13 | CCC(=O)O[C@]1(C(=O)SCF)[C@H](C)C[C@H]2[C@@H]3C[C@H](F)C4=CC(=O)C=C[C@]4(C)[C@@]3(F)[C@@H](O)C[C@@]21C [Fluticasone propionate] | 1.77 | 2.26 | 2.6 | 1.83 | 0.813 | 1.61
14 | COc1ccc(C[C@H](NC(=O)[C@H](C)NC(=O)CN2CCOCC2)C(=O)N[C@@H](Cc2ccccc2)C(=O)[C@@]2(C)CO2)cc1 | 5.28 | 4.5 | 5.11 | 5.13 | 5.18 | 6.2
15 | NS(=O)(=O)Cc1noc2ccccc12 [Zonisamide] | 1.61 | 0.951 | 0.986 | 0.762 | 0.835 | 1.9
16 | CCOc1cc(N)c([N+](=O)[O-])cc1C(=O)NC1CCN(CC2CC=CCC2)CC1 (stereo unspecified) [Cinitapride Hydrogen Tartrate] | 1.33 | 1.05 | 1.38 | 1.21 | 0.924 | 1.57
17 | CC(C)(O)CC(=O)NCCn1ccc2ncnc(Nc3ccc(Oc4cccc(C(F)(F)F)c4)c(Cl)c3)c21 | 1.98 | 2.02 | 1.57 | 1.52 | 1 | 1.73
18 | CCc1cncnc1N1CCN(Cc2nc3ccc(C(F)(F)F)cc3[nH]2)CC1 | 1.03 | 0.742 | 0.956 | 1.1 | 0.883 | 1.13
19 | Cc1cccc(-c2[nH]ncc2-c2ccc3ncccc3n2)n1 | 0.773 | 0.733 | 0.91 | 1.15 | 0.71 | 0.807
20 | O=c1c(O)c(-c2ccc(O)c(O)c2)oc2cc(O)ccc12 [Fisetin] | 0.642 | 0.833 | 1.17 | 0.987 | 0.906 | 0.911
21 | CCN[C@H]1C[C@H](C)S(=O)(=O)c2sc(S(N)(=O)=O)cc21 [Dorzolamide HCl] | 1.17 | 0.786 | 1.03 | 1.31 | 1.06 | 1.09
22 | CC(C)NCC(O)COc1cccc2[nH]c3ccccc3c12 (stereo unspecified) [Carazolol] | 1.27 | 0.789 | 1.12 | 0.974 | 1.07 | 1.31
23 | NC(=O)/C(=C/n1cnc(-c2cc(C(F)(F)F)cc(C(F)(F)F)c2)n1)c1cncnc1 [Eltanexor (KPT-8602)] | 2.1 | 3.48 | 2.69 | 4.12 | 2.35 | 3.66

Row | Compound | Euclidean distance [1] | Euclidean distance [2] | Euclidean distance [3] | Euclidean distance [4] | Euclidean distance [5] | Euclidean distance [6]
24 | Nc1cc(C(Cl)=C(Cl)Cl)c(S(N)(=O)=O)cc1S(N)(=O)=O [Clorsulon] | 1.15 | 0.636 | 0.797 | 0.676 | 0.743 | 1.18
25 | C/C=C(/C)C(=O)O[C@H]1[C@H](OC(C)=O)[C@@]2(CO)C(CC1(C)C)C1=CCC3[C@@]4(C)CCC(O[C@@H]5O[C@H](C(=O)O)[C@@H](O[C@@H]6O[C@H](CO)[C@@H](O)[C@H](O)[C@H]6O)[C@H](O)[C@H]5O[C@@H]5O[C@H](CO)[C@@H](O)[C@H](O)[C@H]5O)[C@](C)(CO)C4CC[C@@]3(C)[C@]1(C)C[C@H]2O.C/C=C(\C)C(=O)O[C@H]1[C@H](OC(C)=O)[C@@]2(CO)C(CC1(C)C)C1=CCC3[C@@]4(C)CCC(O[C@@H]5O[C@H](C(=O)O)[C@@H](O[C@@H]6O[C@H](CO)[C@@H](O)[C@H](O)[C@H]6O)[C@H](O)[C@H]5O[C@@H]5O[C@H](CO)[C@@H](O)[C@H](O)[C@H]5O)[C@](C)(CO)C4CC[C@@]3(C)[C@]1(C)C[C@H]2O (stereo partly specified) [Escin] | 1.14 | 0.784 | 0.972 | 1.18 | 0.678 | 1.24
26 | CC(C)Oc1ccc(-c2nc(-c3cccc4c3CC[C@@H]4NCCO)no2)cc1C#N [Ozanimod (RPC1063)] | 1.97 | 1.08 | 0.79 | 1.6 | 1.46 | 1.68
27 | CCS(=O)(=O)Nc1ccc2c(c1)/C(=C(/Nc1ccc(CN3CCCCC3)cc1)c1ccccc1)C(=O)N2 [Hesperadin] | 3.36 | 3.8 | 2.47 | 3.41 | 2.69 | 3.25
28 | O=C(O)C(Cc1c[nH]c2ccccc12)N1C(=O)c2ccccc2C1=O (stereo unspecified) | 0.991 | 0.979 | 0.681 | 0.852 | 0.417 | 0.641
29 | Cc1cc2ncnn2cc1Nc1ncc2c(n1)n(C1CCOCC1)c(=O)n2C | 1.35 | 1.07 | 1.33 | 1.79 | 0.714 | 0.718
30 | CCCCNc1ccc(C(=O)OCCOCCOCCOCCOCCOCCOCCOCCOCCOC)cc1 [Benzonatate] | 1.17 | 1.09 | 0.781 | 1.36 | 0.687 | 1.37
31 | COc1ccc2cc3[n+](cc2c1OC)CCc1cc2c(cc1-3)OCO2 [Berberine Sulfate] | 1.66 | 2.46 | 1.4 | 2.36 | 1.68 | 2.08
32 | O=c1cc(-c2ccc(O)c(O)c2)oc2cc(O)cc(O)c12 [Luteolin] | 1.39 | 1.21 | 2.73 | 1.9 | 1.36 | 1.27
33 | Nc1ccc(C(=O)Nc2cccc(-c3nc(N4CCOCC4)c4oc5ncccc5c4n3)c2)cn1 | 4.09 | 5.02 | 4.16 | 1.63 | 3.45 | 2.25
34 | CN1[C@@H]2CC[C@H]1C[C@@H](OC(c1ccccc1)c1ccccc1)C2 [Benztropine mesylate] | 1.38 | 0.973 | 1.51 | 1.56 | 1.19 | 1.21
35 | CCOC(CN1CCN(CC(C)C(=O)c2ccccc2)CC1)c1ccccc1 (stereo unspecified) [Eprazinone 2HCl] | 1.87 | 1.02 | 1.2 | 1.38 | 1.56 | 1.28
36 | CCCCCCCCc1ccc(CCC(N)(CO)CO)cc1 [Fingolimod] | 5.32 | 4 | 5.79 | 2.18 | 5.29 | 4.16
37 | CC(C[N+](C)(C)C)OC(N)=O (stereo unspecified) [Bethanechol chloride] | 1.22 | 0.995 | 0.866 | 0.979 | 1.03 | 0.949
38 | Cc1nc2ccc(-n3ncc(C(=O)c4cc5ccccc5[nH]4)c3N)cc2[nH]1 | 2.53 | 2.28 | 1.14 | 3.31 | 1.73 | 1.67
39 | CC/C(=C(\c1ccccc1)c1ccc(OCCN(C)C)cc1)c1ccccc1 [Tamoxifen Citrate] | 1.05 | 2.39 | 1.36 | 1.45 | 1.5 | 1.36
40 | Nc1nc(N)c2nc(-c3cccc(O)c3)cnc2n1 | 0.828 | 1.47 | 1.28 | 2.43 | 0.858 | 1.9
41 | C[C@H]1c2cccc(O)c2C(=O)C2=C(O)[C@]3(O)C(=O)C(C(N)=O)=C(O)[C@@H](N(C)C)[C@@H]3[C@@H](O)[C@@H]21 [Doxycycline monohydrate] | 0.783 | 0.495 | 1.01 | 0.929 | 0.637 | 0.672
42 | Fc1ccc([C@@H]2CCNC[C@H]2COc2ccc3c(c2)OCO3)cc1 [Paroxetine HCl] | 1.46 | 1.59 | 1.59 | 1.93 | 2.28 | 1.54
43 | O=[N+]([O-])c1cn2c(n1)OC[C@@H](OCc1ccc(OC(F)(F)F)cc1)C2 | 1.49 | 1.06 | 0.837 | 1.12 | 0.872 | 1.03
44 | CC(=O)OC[C@H]1O[C@@H]([S-])[C@H](OC(C)=O)[C@@H](OC(C)=O)[C@@H]1OC(C)=O.CCP(CC)CC.[Au+] [Auranofin] | 5.67 | 4.89 | 6.36 | 6.74 | 3.39 | 5.08
45 | CCc1oc2ccccc2c1C(=O)c1cc(Br)c(O)c(Br)c1 [Benzbromarone] | 0.882 | 0.749 | 0.48 | 1.01 | 0.723 | 1.14
46 | CC(=O)OCC(CCn1cnc2cnc(N)nc21)COC(C)=O [Famciclovir] | 1 | 0.742 | 0.892 | 0.846 | 0.598 | 1.57
